Only some compounds are listed: those with a hit (about 2.5% of all), similar ones and a draw of the others.
NPR2 activator: human GC-B receptor activators, primary screen, HEK293 GC-B cells, cGMP TR-FRET, EC30 CNP. activation, % at 10 µM. 0% at EC30 CNP, 100% saturating CNP. Atrial natriuretic peptide receptor 2 (Homo sapiens), P20594. 0.11% of 370,000 active;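 active means activation at 10 µM reaching about 35% in either raw or pattern-adjusted values, limit read from the data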
NPR1 activator: GC-A stimulated cGMP production enhancers – HEK293 GC-A cells, cGMP TR-FRET, EC30 ANP, primary screen; Atrial natriuretic peptide receptor 1 (Homo sapiens), P16066; 0% at EC30 ANP, 100% saturating ANP; activation, % at 10 µM; 0.14% of 370,000 active; in the data active means activation above about 40%
Target sequence (P16066 whole entry, looked up): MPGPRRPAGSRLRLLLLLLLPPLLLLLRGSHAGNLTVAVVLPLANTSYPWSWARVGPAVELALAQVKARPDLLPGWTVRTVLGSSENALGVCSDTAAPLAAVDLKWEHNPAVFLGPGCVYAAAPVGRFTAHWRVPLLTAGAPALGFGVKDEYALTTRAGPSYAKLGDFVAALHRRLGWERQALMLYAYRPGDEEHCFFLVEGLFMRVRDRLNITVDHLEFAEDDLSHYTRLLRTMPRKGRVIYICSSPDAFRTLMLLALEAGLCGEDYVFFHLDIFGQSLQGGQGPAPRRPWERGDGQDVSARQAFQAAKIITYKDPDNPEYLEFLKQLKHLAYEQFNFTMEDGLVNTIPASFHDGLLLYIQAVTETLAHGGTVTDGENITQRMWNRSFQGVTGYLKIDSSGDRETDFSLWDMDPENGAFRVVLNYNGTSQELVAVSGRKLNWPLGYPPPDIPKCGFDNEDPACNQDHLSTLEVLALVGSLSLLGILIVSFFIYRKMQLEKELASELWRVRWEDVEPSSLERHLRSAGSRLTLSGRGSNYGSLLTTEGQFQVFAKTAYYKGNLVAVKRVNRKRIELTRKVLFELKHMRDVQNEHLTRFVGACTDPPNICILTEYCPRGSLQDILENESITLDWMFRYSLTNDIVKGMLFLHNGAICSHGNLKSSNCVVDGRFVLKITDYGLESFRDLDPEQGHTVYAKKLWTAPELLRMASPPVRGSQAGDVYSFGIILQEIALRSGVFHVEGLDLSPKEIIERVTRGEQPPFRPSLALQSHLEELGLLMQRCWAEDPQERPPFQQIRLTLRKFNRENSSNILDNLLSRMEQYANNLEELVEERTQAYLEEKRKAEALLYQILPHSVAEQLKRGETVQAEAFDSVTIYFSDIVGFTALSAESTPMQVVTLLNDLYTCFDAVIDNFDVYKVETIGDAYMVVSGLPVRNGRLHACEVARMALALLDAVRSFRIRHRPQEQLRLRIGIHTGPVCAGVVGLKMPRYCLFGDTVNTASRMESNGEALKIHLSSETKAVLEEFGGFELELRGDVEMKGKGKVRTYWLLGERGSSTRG
aDG glyco act: activators of alpha-DG glycosylation, primary screen, uHTS, Pro5-aDG cells, AlphaScreen; alpha-DG glycosylation AlphaScreen (IIH6); 0% Pro5, 100% B10-LARGE cell signal; activation, % at 10 µM; 0.22% of 360,000 active; AID 624168, 2012;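 active means activation of at least 8% versus controls, or a plate z-score of at least 8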;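 further: Pro5 are CHO cells carrying HIG-tagged alpha-DG that lacks glycosylation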
HSF1 inh: HSF1 inhibitors in luciferase reporter cells, primary screen, cell-based, NIH3T3, luminescence; NIH3T3-HGL HSE-luciferase, MG132-induced, luminescence 8 h; active compounds read low; activity change, negative = inhibition, % at 7.5 µM (by protocol); 0.77% of 300,000 active; AID 2098, 2009;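 active means more than half of replicate wells show activity change below -50%, luminescence cut by over half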;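 further: luciferase reports HSF-1 transcriptional activity via heat shock element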
DYRK1A inh: rat Dyrk1A kinase inhibitors, primary screen, biochemical, single point, plate reader | inhibition, % at 12.5 µM | Dual specificity tyrosine-phosphorylation-regulated kinase 1A (Rattus norvegicus), Q63470 | ADP-Glo luminescence, NFATc1 peptide | 0.43% of 310,000 active; in the data active means inhibition above about 50%
HSF1 activator: HSF-1 activators, primary screen, NIH3T3-HGL cells, MG132 stress, luminescence, single point. NIH3T3-HGL HSF-1 luciferase reporter, 8 h; 100% = twice DMSO control signal. activation, % at 9 µM. 1.7% of 300,000 active;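 active means mean replicate activation of at least 50% with a set share of replicates each reaching 50%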
Hits are given with their value; – = inactive; · = no result given.

SMILES | NPR2 activator | NPR1 activator | aDG glyco act | HSF1 inh | DYRK1A inh | HSF1 activator
COc1cccc(NC(=O)CSc2nc3c([nH]c4ccccc43)c(=O)n2C)c1 | – | – | – | – | – | 95
Cc1nnc(SCC2=C(C(=O)O)N3C(=O)C(NC(=O)c4cccc(F)c4F)C3SC2)s1 (stereo unspecified) | – | – | – | – | – | 63
O=c1oc2ccc(Cl)cc2nc1/C=C(\O)c1cccs1 | – | – | – | – | · | 52.1
CCOC(=O)C(C)Oc1cc(Cl)c(C=O)cc1OC (stereo unspecified) | – | – | – | – | – | 51
O=C(CCCOc1ccccc1)N1CCN(c2ccccn2)CC1 | – | – | – | – | – | –
CC(=O)N(C)c1ccc(OCC(O)Cn2c(C)nc3ccccc32)cc1 (stereo unspecified) | – | – | – | – | – | –
COc1ccc(C)c2sc(NC(=O)C3=COCCO3)nc12 | – | – | – | -69 | – | –
O=C(CN1CCOCC1)Nc1ccc(-c2nc3ccccc3[nH]2)cc1 | – | – | – | – | – | 56
COc1cccc(/C=C(\C#N)c2nc3ccccc3[nH]2)c1OCC(=O)O | – | – | – | -64 | – | –
Cn1c(NNC(=O)CCC2CCCCC2)cc(=O)n(C)c1=O | – | – | – | – | – | –
O=C(COC(=O)c1ccc(OC(F)F)cc1)Nc1cccc(S(=O)(=O)NC2=NCCC2)c1 | – | – | – | · | · | ·
O=C(NNC(=O)c1cc(-c2ccc(Cl)c(Cl)c2)nc2ccccc12)Nc1ccccc1 | – | – | – | – | – | 55.7
COc1ccc(S[C@]2(C(=O)N3CCN(c4ncccn4)CC3)CC(=O)N(c3ccc(OC)cc3)[C@@H]2c2ccc(OC)cc2)cc1 | – | – | · | · | · | ·
COc1ccc(NC(=O)c2cnc(C)cn2)cc1-n1cnnn1 | – | – | – | -60 | – | –
O=S(=O)(Nc1ccccc1O)c1cccc2cccnc12 | – | – | – | – | – | 77.7
O=C(N1CCOCC1)C12CC3CC(C1)CC(C(=O)N1CCOCC1)(C3)C2 | – | – | – | – | – | –
CCOc1ccc2nc(SCC(=O)c3ccc(Cl)s3)sc2c1 | – | – | – | – | – | –
CCn1cc(C(=O)NC2CCCCC2)c(=O)c2ccc(C)nc21 | – | – | – | – | – | –
OCCCCCN=c1cc(-c2ccccc2)oc2ccc(Cl)cc12 | – | – | – | – | – | 98
CCOc1ccc(NC(=O)Cn2c(=O)n(CC3CCCO3)c(=O)c3ccccc32)cc1 (stereo unspecified) | – | – | – | – | – | –
Nc1c(C(=O)Nc2ccccc2)sc2nc(N3CCOCC3)c3c(c12)CCCC3 | – | – | – | · | · | ·
O=c1ncn(C2CCCCC2)c(=O)[nH]1 | – | – | – | · | · | ·
COc1ccc(CCNC(=O)c2cc3c(=O)n4cccc(C)c4nc3n(Cc3ccco3)c2=N)cc1OC | – | – | – | – | – | 99.3
Nc1ccccc1NC(=O)NC(=O)c1ccccc1 | – | – | – | – | – | –
C=CCSC1=Nc2sccc2C2=NC(=O)CN12 | – | – | – | -75 | – | –
SMILES | NPR2 activator | NPR1 activator | aDG glyco act | HSF1 inh | DYRK1A inh | HSF1 activator
C=CCOc1ccc2c(c1)CCC1C2CCC2(C)C(O)C(O)CC12 (stereo unspecified) | – | – | – | · | – | ·
C=CCN1C(=O)C(Cc2ccc(OC)cc2)S/C1=N/N=C/c1ccco1 (stereo unspecified) | – | – | – | -57.4 | – | –
CCOC(=O)c1ccc(NC(=S)N2CCCC(C(=O)N3CCCC3)C2)cc1 (stereo unspecified) | – | – | – | – | – | –
N#Cc1cnn(-c2ccccc2)c1N | – | – | – | – | – | –
Cn1cc(CNC(=O)c2sc3cccc(Cl)c3c2Cl)cn1 | – | – | – | – | – | 90
COc1ccc(C(=O)NNC(=O)CCC(=O)Nc2cc(C)on2)cc1 | – | – | – | – | – | –
O=C(Nc1cccnc1)c1ccc(-c2ccccc2)cc1 | – | – | – | – | – | 66

Screening results as filed in PubChem BioAssay.
